Drawing on ChEMBL document CHEMBL1201862, “PubChem BioAssay data set” (2004), this text covers GI50 for ten substances.

The campaign covered roughly 52,000 sequences. About 3,900 (7.5%) were called active. Cut-off read from the data, not from the text of the source: active = GI50 up to about 1.1 µM and inactive = higher. Not all results are given here. Results with a measured potency or affinity are listed apart.

This test relates to RXF 393.
One may read the GI50 as the concentration at which growth is held to half of that of the control. Lower therefore signals greater sensitivity of the cells. “[Bis(aminomethyl)tetramethylenesilane]tetrachloropaltinum(IV), CHEMBL2146189”: it took 25.4 µM to inhibit growth by half (GI50).

For the substance “[Bis(aminomethyl)pentamethylenesilane]tetrachloropaltinum(IV), CHEMBL2146204”, halving of growth (GI50) required 7.35 µM.

With “[Bis(aminomethyl)dimethylsilane]tetrachloroplatinum(IV), CHEMBL2146190”, the GI50 is 3.59 µM.

On to “[Bis(aminomethyl)dimethylsilane]dichloroplatinum (II), CHEMBL2146201”, for which halving of growth (GI50) required 34.2 µM.

On to “[Bis(aminomethyl)pentamethylenesilane]dichloropaltinum(II), CHEMBL2146202”, for which the GI50 is 2.92 µM.

“cis-Bis[[(trimethylsilyl)methyl]amino]tetrachloroplatinum(IV), CHEMBL2146191”: the GI50 came to 2.72 µM.

As for “[Bis(aminomethyl)tetramethylenesilane]dichloropaltinum(II), CHEMBL2146205”, the GI50 was determined as 12.6 µM.

“[Bis(aminomethyl)diethylsilane]tetrachloroplatinum(IV), CHEMBL2146203” registered a GI50 of 17.4 µM.

On to CISPLATIN, CHEMBL11359, for which halving of growth (GI50) required 3.33 µM.

For “mu-(1,7-nanodiamine-N,N')bis-(cis-aminedichloroplatimum (II)), CHEMBL2146215”, growth was halved (GI50) at 15.4 µM.
